Reference: PubChem BioAssay (NCI)
About 79,000 compounds went through this panel and 15% of them were active in at least one assay; those are over-represented in the sample as a whole. A number with no mark means an inactive call. The source made the active and inactive calls. Cut-off read from the data, not from the text of the source: active = growth inhibition above about 70%; inactive = the rest.

Legend:
[1] = NCI Yeast Anticancer Drug Screen. Data for the rad50 strain (AID 155);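 note: 0% = growth of vehicle-only cultures of the same strain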; conditions: S. cerevisiae rad50 strain growth inhibition; at 50.0 µM; hits give high values
How it was run: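 Vehicle-treated cultures provide the reference for the growth inhibition reported for compound-exposed, repair-deficient yeast.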

[2] = NCI Yeast Anticancer Drug Screen. Data for the mec2-1 strain (AID 157); conditions: S. cerevisiae mec2-1 strain, at 50.0 µM, hits give high values
How it was run: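 Mutant yeast (mec2-1) grown with compound; growth inhibition relative to vehicle control reported.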

[3] = NCI Yeast Anticancer Drug Screen. Data for the sgs1 mgt1 strain (AID 161);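 note: 0% = growth of cultures given vehicle only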; conditions: S. cerevisiae sgs1 mgt1 strain, at 50.0 µM, hits give high values
How it was run: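 Growth of a repair-deficient yeast mutant was monitored after compound treatment and expressed as inhibition relative to vehicle-treated cultures.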

[4] = NCI Yeast Anticancer Drug Screen. Data for the cln2 rad14 strain (AID 165);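 note: 0% = growth equal to vehicle treated cultures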; conditions: S. cerevisiae cln2 rad14 strain, at 50.0 µM, hits give high values
How it was run: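 Readout is yeast growth inhibition versus vehicle-treated controls, using a strain with cln2 and rad14 alterations exposed to compound.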

[5] = NCI Yeast Anticancer Drug Screen. Data for the mlh1 rad18 strain (AID 175); conditions: S. cerevisiae mlh1 rad18 strain growth inhibition; at 50.0 µM; hits give high values
How it was run: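 Genetically defined yeast (DNA repair-deficient) exposed to compounds; growth inhibition determined relative to vehicle.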

[6] = NCI Yeast Anticancer Drug Screen. Data for the bub3 strain (AID 167); conditions: S. cerevisiae bub3 mutant strain, at 50.0 µM, hits give high values
How it was run: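 Mutant yeast screening strain plus compound; vehicle-treated cultures serve as the 0% inhibition reference.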

SMILES	growth inhibition [1]	growth inhibition [2]	growth inhibition [3]	growth inhibition [4]	growth inhibition [5]	growth inhibition [6]
O=c1oc2ncccc2n1Cc1ccc([N+](=O)[O-])cc1	-14.7%	-22%	1.25%	20.8%	19.6%	
Cc1cc(C(O)CNCCn2cnc3c2c(=O)n(C)c(=O)n3C)ccc1O (stereo not drawn)	38.8%	-1.95%	19.4%	25.1%	12.3%	
CCOCCC12CCCCC1C/C(=N/OC(C)=O)c1ccccc12 (stereo not drawn)	9.3%	-5.95%	-0.45%	1.2%	35.8%	
Cc1cccc(NC(=O)c2cccc(C(=O)Nc3cccc(C)c3C)c2)c1C	-12.4%	0.6%	17.6%	-15.9%	-21.9%	
Cc1cccc(N2CC3CC4C=CC3(C2)O4)c1 (stereo not drawn)	13.7%	7.65%	4.45%	-15.2%	13.1%	
COc1cccc(CN(CCc2cccc(OC)c2OC)C(=O)CN2CCOCC2)c1O	-3.8%	9.35%	-0.05%	8.8%	-23.1%	4.9%
Cc1nc(N)[nH]c(=O)c1CCCN(c1ccccc1)S(=O)(=O)c1ccc(N)cc1	9.4%	-1.35%	-2.3%	-22.9%	19.6%	
Cc1cc(C)c(C2CC(O)C(CO)O2)cc1C (stereo not drawn)	-2%	-20.9%	-10.1%	14.1%	21.4%	
CN(/N=C/c1cccc2cccnc12)c1ccccc1	8.9%	6.3%	-0.45%	29.4%	16.7%	
CCCCCCCCCCCCCCCC[N+]1(CC)CCSCC1	96.6% (active)	97.9% (active)	97.2% (active)	97.5% (active)	97.8% (active)	
O=S(=O)(c1ccccc1)N1CN(S(=O)(=O)c2ccccc2)CN(S(=O)(=O)c2ccccc2)C1	0.95%	-9.35%	19.5%	10.6%	6.35%	
COC(=O)c1nc(N)nc(N)c1[N+](=O)[O-]	-8.45%	-17.7%	-22.6%	-15.2%	-14.9%	
O=C1CCSCCC(=O)Nc2ccccc2N1	3.6%	0.85%	16.6%	20.4%	-65.4%	
CCN(CC)CC1CCCCN1CC(=O)N1c2ccccc2NC(=O)c2ccccc21 (stereo not drawn)	-6.85%	-3.25%	5.25%	-6.1%	5.95%	
CCCNCC(O)COc1ccc2c3c(c(=O)oc2c1)CCC3 (stereo not drawn)	1.15%	10.8%	-23.9%	-8.25%	-15.8%	
CCCC(C)C(SC(CC)C(N)=O)C(=O)O (stereo not drawn)	-3.5%	-5.15%	5.1%	-12.8%	-9.15%	
CC(=O)OCCc1ccccc1C#N	7.35%	9.05%	9.3%	-11.1%	11.9%	
CSc1ncnc2[nH]ncc12	4.5%	20.9%	-30.5%	-20.9%	-62.1%	
O=C(c1ccccc1)C1CCCCN1C(=O)c1ccccc1 (stereo not drawn)	-13.8%	-8.3%	-4.6%	-17.3%	-21.9%	
COC(=O)C(C(C)C(C)[N+](=O)[O-])=P(c1ccccc1)(c1ccccc1)c1ccccc1 (stereo not drawn)	41.7%	3.4%	29.5%	11.2%	10.8%	
CCCCCN(C(=O)CCC)c1ccccc1	45.8%	8.5%	24.5%	17.7%	41.8%	
CCOC(=O)Cc1n[nH]c(=O)c2ccccc12	-21.6%	1.4%	1.2%	-21.4%	-6.95%	
CCC(O)(c1ccccc1)c1ccccc1	1.7%	3.5%	-5.65%	4.15%	-4.8%	
COC(=O)c1ccccc1NC(=O)c1cccc(Cl)c1	20.9%	6.85%	20.6%	16%	23.7%	

SMILES	growth inhibition [1]	growth inhibition [2]	growth inhibition [3]	growth inhibition [4]	growth inhibition [5]	growth inhibition [6]
NNC(=O)c1ccccc1O	36%	14.4%	15.5%	-12.3%	62%	13.4%
CCc1nc(N)nc(N)c1-c1ccc2c(c1)nnn2C	19.9%	14.8%	9.05%	-9.75%	17.9%	
O=C(NCC(=O)N1CCCC1C(=O)OC(=O)C1CCCN1C(=O)CNC(=O)OCc1ccccc1)OCc1ccccc1 (stereo not drawn)	44.3%	1.2%	4.35%	16.2%	-28.1%	18.2%
Cc1ccc(N=Nc2c(C)nc(N)nc2C)cc1	7.5%	13.9%	-12.7%	-2.85%	-6.55%	
CCOC(=O)C(Cc1cccc2ccccc12)(NC(C)=O)C(=O)OCC	-7.5%	-4.55%	-5.95%	-31.9%	-14.8%	
O=C1NC(=O)C(=NC2C(=O)NC(=O)NC2=O)C(=O)N1	6.65%	29.4%	31.3%	1.5%	19.8%	
N#Cc1ccccc1/C=N/O	0.15%	-6.55%	-8.75%	0.95%	-14.1%	
CCc1ccc(NC(=O)c2ccc(C(=O)Nc3ccc(CC)cc3)cc2)cc1	3.2%	6.6%	8.4%	14.1%	5.1%	
CC1(C)OC12C=CC1C2C2CCC1C21OC1(C)C (stereo not drawn)	8%	8.7%	-2.85%	20.1%	-14.6%	
C=CCCC(=O)OC(C)(C)C	16.8%	-15.4%	21.4%	7.2%	1.95%	
Cc1[nH]c(N)nc(=S)c1CCC(C)C	-16.6%	-9.7%	-1.05%	-100%	17.2%	
NC(=O)COc1c(Br)cc(Br)cc1Br	-1.55%	6.65%	-12.1%	-3.75%	-25.4%	
CC(C(O)c1ccccn1)[N+](=O)[O-] (stereo not drawn)	-11.4%	1.55%	-7.1%	-21.1%	-3.4%	
O=C(Nc1ccccc1)c1cc([N+](=O)[O-])cc([N+](=O)[O-])c1	9.25%	16.4%	15.3%	-24.6%	0.05%	
CC(C)OC(=S)SCC(=O)c1ccc(-c2ccccc2)cc1	1.7%	17.5%	21.3%		8.75%	30.9%
CC(O)CCC(O)CCCO (stereo not drawn)	7.8%	-10.7%	8.4%		-11.7%	4.65%
CSc1ccc(NC(=S)SCc2ccc3c(c2)OCO3)cc1Cl	95.7% (active)	98.6% (active)	98% (active)		97.2% (active)	97.5% (active)
CCOC(=O)C(C)N1CCCCCCC1 (stereo not drawn)	-19.9%	-13.5%	-2.3%		-0.8%	-6.15%
CCCCCCCCCCCO	-5.75%	-13.2%	-3.8%		-18.8%	2.15%
CCOP(=O)(OCC)OCCCCn1cnc2c1c(=O)n(C)c(=O)n2C	-32%	-9.4%	-15.7%		-3.1%	-2.65%
CSc1cccc(N)c1	-23.6%	-12.4%	-46.1%		-5.65%	-6.8%
CN(C)c1ccc(/C=C2/CC(=O)N(c3ccccc3)C2=O)cc1	16.3%	1.15%	25.1%	-35.3%	15.6%	
Clc1cc(Cl)cc(Nc2nc3ccccc3nc2-c2cccs2)c1	-19.3%	-14%	33.2%		-10.2%	-29.1%
O=C(O)C(=O)c1ccc(O)cc1O	-1.6%	2.6%	-8.15%		14.9%	1.85%
